This is part of a sample that, as a whole, favours compounds with a hit. Of some 79,000 tested, about 15% had one in any assay. A number with no mark means an inactive call. The source made the active and inactive calls. Cut-off read from the data, not from the text of the source: active = growth inhibition above about 70%; inactive = the rest.
Experiment: NCI Yeast Anticancer Drug Screen. Data for the wt1 strain (AID 149);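 note: 0% = growth of vehicle-treated wt1 cultures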
Conditions: S. cerevisiae wt1 strain (SPY 50644) growth inhibition, active compounds read high
Procedure: Growth inhibition of yeast strains with defined genetic alterations is measured as a screen for potential anti-cancer activity. Selected strains with alterations in DNA damage repair or cell cycle control were exposed to compounds and growth inhibition was measured relative to vehicle treated controls. The strain used in this assay is wt1

Row | Structure (SMILES) | growth inhibition (at 1.2 µM) [%] | growth inhibition (at 3.7 µM) [%] | growth inhibition (at 11.0 µM) [%] | growth inhibition (at 33.0 µM) [%] | growth inhibition (at 100.0 µM)
1 | N#C/C(=C1C=C/C(=N\O)C(Cl)=C\1)c1ccccc1 | -2 | -5 | 2 | 0 | 3%
2 | CC(=O)CC[N+](C)(C)C | 0 | 11 | 2 | -5 | 2%
3 | Nc1nc(Nc2ccccc2)nc(Nc2ccccc2)n1 | -3 | -10 | -12 | -15 | 81% (active)
4 | C[Si](C)(C)Cc1ccccc1C(=O)O | 1 | 1 | 4 | 38 | 99% (active)
5 | Cn1c(COc2ccc(/C=N/NC(=O)CCC(=O)N/N=C/c3ccc(OCc4c[n+]5ccccc5n4C)cc3)cc2)c[n+]2ccccc12 | 6 | 7 | 11 | 12 | 81% (active)
6 | CC(O)CN1C(=O)c2cccc3cc([N+](=O)[O-])cc(c23)C1=O (stereo not given) | -7 | 5 | 1 | -3 | 0%
7 | O=S(=O)(CCC[C@H]1[C@@H](CCOCc2ccccc2)C2CCCN1O2)c1ccccc1 (stereo not given in full) | 2 | 2 | 1 | 1 | 19%
8 | NCC(O)CSCc1ccc(Cl)cc1 (stereo not given) | -3 | -5 | -3 | -3 | 0%

Source: PubChem BioAssay (NCI)
